Assay [1] is described as follows: qHTS assay to identify small molecule antagonists of the constitutive androstane receptor (CAR) signaling pathway - cell viability counter screen (AID 1224837). Further: nearly all actives have a fitted effect of over 45% in size. Further: potency means the concentration at half of the fitted maximal effect. In a few lines:
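Cells are seeded, rested 4 hr at 37 C/5% CO2, dosed with compound (15-point series) and 50 nM CITCO, incubated a further 23 hr, and then CellTiter-Fluor reagent is added before fluorescence is read. The line is HepG2 with stable hCAR and CYP2B6-2.2kb.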
In general terms: qHTS replaces the single test concentration by a dilution series.

The nature of assay [2]: qHTS assay to identify small molecule antagonists of the estrogen related receptor signaling pathway with the pleiotropic PPARgamma coactivator (PGC) from Tox21 10K library - cell viability counter screen (AID 1224840; active means well fitted cell-killing curve with a large enough effect in the repeat runs, not every such curve was filed as active; further: nearly all actives have a fitted effect of over 40% in size; further: potency means the concentration at half of the fitted maximal effect). In a few lines: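 Cell viability is measured by CellTiter-Fluor fluorescence in PGC/ERR cells that receive compounds after a 6-hour attachment period and are then incubated 17.5 hours at 37 C.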

Assay [3] can be described thus: qHTS assay to identify small molecule antagonists of the estrogen related receptor signaling pathway with the pleiotropic PPARgamma coactivator (PGC) from Tox21 10K library (AID 1224841; call rule not given here; further: actives are mostly falling curves and most rising ones were filed inactive; nearly all actives have a fitted effect of over 50% in size; further: potency means the concentration at half of the fitted maximal effect). In a few lines: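 Cells stably carrying the PGC/ERR reporter, seeded at 2,000 per well, received pin-transferred compounds 6 h post-plating. Exposure lasted 18 h at 37 C. Signal: One-Glo luminescence.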

The nature of assay [4]: qHTS assay to identify small molecule agonists of the estrogen related receptor signaling pathway with the pleiotropic PPARgamma coactivator (PGC) from Tox21 10K library (AID 1224842). Further: nearly all actives have a fitted effect of over 15% in size. In a few lines:
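PGC/ERR reporter cell line, 2,000 cells per well, incubated 6 h at 37 C before 23 nL compound in DMSO was added. After 18 h at 37 C, One-Glo luminescence read following 30 min at room temperature.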

A short description of assay [5]: qHTS assay to identify small molecule agonists of the hypoxia (HIF-1) signaling pathway - cell viability counter screen (AID 1224844; calls by dose curve; further: nearly all actives have a fitted effect of over 50% in size; further: potency means the concentration at half of the fitted maximal effect). In a few lines: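 Viability counter screen: HRE-bla ME-180 cells plated 5 hrs before compound addition, treated 17 hrs at 37C and 5% CO2, then CellTiter-Glo added after the FRET reporter read; luminescence after 30 min.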
The nature of assay [6]: qHTS assay to identify small molecule agonists of H2AX (AID 1224845; active means well fitted activation curve with a large enough effect in the signal ratio in the repeat runs, not every such curve was filed as active; the % refers to the signal ratio). In a few lines:
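Wild-type CHO-K1 cells, plated overnight, exposed 3hr at 37C to 15 concentrations (0.76% DMSO final). Lysed, then HTRF anti-pH2AX (S139) cryptate and anti-H2AX-d2 antibodies, 24 hr room temperature; 665/620 nm emission read.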

The nature of assay [7]: qHTS assay to identify small molecule agonists of the hypoxia (HIF-1) signaling pathway (AID 1224846; active means well fitted activation curve with a large enough effect in the signal ratio in the repeat runs, not every such curve was filed as active; the % refers to the signal ratio). In a few lines: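 Agonist mode reporter screen. ME-180 cells stably expressing bla under HRE control received test compounds in DMSO for 17 hrs (37C, 5% CO2), and beta-lactamase activity was then detected with the CCF4-AM FRET substrate.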
Assay [8] in a line: qHTS assay to identify small molecule agonists of H2AX - cell viability counter screen (AID 1224847; calls by dose curve; further: nearly all actives have a fitted effect of over 30% in size; further: potency means the concentration at half of the fitted maximal effect). The method in brief:
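Quantitative HTS viability measurement: CHO-K1 wild-type cells in serum (10% FBS) medium, short 3 hr drug exposure at 37C with 0.76% DMSO, CellTiter-Glo luminescent detection.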

The nature of assay [9]: qHTS assay to identify small molecule antagonists of the estrogen related receptor (ERR) signaling pathway from Tox21 library (AID 1224848). Further: nearly all actives have a fitted effect of over 50% in size. The method in brief: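 Compounds dissolved in DMSO are pin-transferred onto ERR reporter cells (2,000 per well) that have settled for 6 h at 37 C. Plates then incubate 18 h at 37 C before ONE-Glo luciferase reagent and a luminescence read 30 min later.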

Assay [10] can be described thus: qHTS assay to identify small molecule agonists of the estrogen related receptor (ERR) signaling pathway from Tox21 library (AID 1224849; calls by dose curve; further: nearly all actives have a fitted effect of over 15% in size). The conditions noted are these: ERR reporter cell line, ONE-Glo luciferase, 18 h. The method in brief:
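Quantitative HTS in agonist format: NTP ERR cell line, compounds transferred in DMSO after 6 h plating, 18 h incubation at 37 C, ONE-Glo luminescence endpoint.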

Assay [11] is described as follows: qHTS RealTime-Glo MT Cell Viability Assay in HepG2 cells - 24 hour (AID 1224867). Further: nearly all actives have a fitted effect of over 50% in size. Further: potency means the concentration at half of the fitted maximal effect. In a few lines: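 Real-time, nonlytic viability: 600 HepG2 cells/well mixed with NanoLuc enzyme plus prosubstrate; 5 h settle, compound (DMSO) added by pintool; luminescence monitored over 40 h at 37 C.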
Assay [12] is described as follows: qHTS RealTime-Glo MT Cell Viability Assay in HEK293 cells - 32 hour (AID 1224868). Further: nearly all actives have a fitted effect of over 50% in size. Further: potency means the concentration at half of the fitted maximal effect. In a few lines:
(§1)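 Cells + reagent dispensed (600 cells/well, HEK293) → 5 h at 37 C/5% CO2 → 23 nL compound in DMSO pinned → 40 h at 37 C → luminescence read at 0, 8, 16, 24, 32, 40 h.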

The nature of assay [13]: A CellTox Green Cytotoxicity Assay to monitor cytotoxicity in HEK293 cells - 0 hour (AID 1224869). Further: nearly all actives have a fitted effect of over 50% in size. Further: potency means the concentration at half of the fitted maximal effect. The method in brief: (§2)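 Dead-cell fluorescence measured kinetically: asymmetric cyanine dye, HEK293, 600 cells/well, 5 h settle, 23 nL cpd/DMSO, 37 C, reads 0–40 h every 8 h.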
Assay [14] in a line: qHTS RealTime-Glo MT Cell Viability Assay in HepG2 cells - 40 hour (AID 1224870). Further: nearly all actives have a fitted effect of over 50% in size. Further: potency means the concentration at half of the fitted maximal effect. In a few lines:
(§3)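 HepG2 cells (600/well) mixed with RealTime-Glo MT reagent, settled 5 h at 37 C/5% CO2 before compound addition. Nonlytic NanoLuc luminescence from viable-cell prosubstrate reduction read repeatedly during 40 h treatment at 37 C.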

A short description of assay [15]: A CellTox Green Cytotoxicity Assay to monitor cytotoxicity in HEK293 cells - 40 hour (AID 1224871). Further: nearly all actives have a fitted effect of over 45% in size. Further: potency means the concentration at half of the fitted maximal effect. The method in brief:
as §2

Assay [16] in a line: qHTS RealTime-Glo MT Cell Viability Assay in HEK293 cells - 16 hour (AID 1224872). Further: nearly all actives have a fitted effect of over 50% in size. Further: potency means the concentration at half of the fitted maximal effect. The method in brief:
as §1

Assay [17] can be described thus: qHTS RealTime-Glo MT Cell Viability Assay in HepG2 cells - 8 hour (AID 1224873). Further: nearly all actives have a fitted effect of over 55% in size. Further: potency means the concentration at half of the fitted maximal effect. The method in brief: as §3
In assay [18] the target is Nuclear receptor subfamily 1 group I member 3 (Homo sapiens) (UniProt Q14994). The assay can be described thus: qHTS assay to identify small molecule antagonists of the constitutive androstane receptor (CAR) signaling pathway (AID 1224838).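 Further: HepG2 cells stably expressing hCAR with CYP2B6 luciferase reporter stimulated by CITCO; nearly all actives have a fitted effect of over 40% in size.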 In a few lines: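 Luminescence from a CYP2B6-2.2kb promoter reporter in hCAR-expressing HepG2 cells reflects CAR signaling. Cells received compounds at 15 concentrations and 50 nM CITCO (final), then incubated 24 h at 37 C/5% CO2.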
Nuclear receptor subfamily 1 group I member 3 (Homo sapiens), sequence (Q14994 whole entry, looked up): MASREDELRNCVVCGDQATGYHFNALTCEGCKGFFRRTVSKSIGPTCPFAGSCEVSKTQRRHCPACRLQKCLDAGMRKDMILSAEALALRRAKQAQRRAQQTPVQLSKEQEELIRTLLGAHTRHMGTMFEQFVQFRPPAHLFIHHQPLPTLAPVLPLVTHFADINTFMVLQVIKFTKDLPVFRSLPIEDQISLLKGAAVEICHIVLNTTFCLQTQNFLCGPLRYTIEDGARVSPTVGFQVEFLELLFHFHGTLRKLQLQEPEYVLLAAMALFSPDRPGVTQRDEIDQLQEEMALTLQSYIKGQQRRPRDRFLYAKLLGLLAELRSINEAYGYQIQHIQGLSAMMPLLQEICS

The target is the same in assay [19]. The experiment in a line: qHTS assay to identify small molecule agonists of the constitutive androstane receptor (CAR) signaling pathway (AID 1224839).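 Further: HepG2 cells stably carrying human CAR and a CYP2B6 luciferase reporter; nearly all actives have a fitted effect of over 15% in size.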 The method in brief: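 Double-stable HepG2 cells (hCAR, CYP2B6-2.2kb) seeded 4 h before compound addition. Exposure 24 h with 0.75 uM PK11195 final. Luciferase detected by ONE-Glo.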
For assay [20], the target named is Thyrotropin receptor (Homo sapiens) (UniProt P16473). The assay can be described thus: qHTS assay to identify small molecule agonists of the thyroid stimulating hormone receptor (TSHR) signaling pathway (AID 1224843; calls by dose curve; further: nearly all actives have a fitted effect of over 45% in size). In a few lines:
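HEK293/TSHR, 800 cells/well; cpd 30 min RT; add cAMP-d2 + anti-cAMP-cryptate, 1 h RT; fluorescence read on plate reader. 15-pt titration, n=3.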

Several values for one entry are separate records, joined by “and”; a condition that tells them apart may be missing. Equal values may be shown once. Records with an inconclusive call do not appear. The source holds several records for some structures; these can differ, active in one and inactive in another. Activity calls are given as the source filed them. Unless noted, the call rests on the fitted dose curve; in most records, active means well fitted curve in the direction sought with a large enough effect in the repeat runs; inconclusive means weak or mixed curves; inactive means no such curve, though single readings can be large; an effect the other way counts as inactive or inconclusive.
On the % scale 0 is the no-effect control and ±100 the full control effect.

Thyrotropin receptor (Homo sapiens), sequence (P16473 whole entry, looked up): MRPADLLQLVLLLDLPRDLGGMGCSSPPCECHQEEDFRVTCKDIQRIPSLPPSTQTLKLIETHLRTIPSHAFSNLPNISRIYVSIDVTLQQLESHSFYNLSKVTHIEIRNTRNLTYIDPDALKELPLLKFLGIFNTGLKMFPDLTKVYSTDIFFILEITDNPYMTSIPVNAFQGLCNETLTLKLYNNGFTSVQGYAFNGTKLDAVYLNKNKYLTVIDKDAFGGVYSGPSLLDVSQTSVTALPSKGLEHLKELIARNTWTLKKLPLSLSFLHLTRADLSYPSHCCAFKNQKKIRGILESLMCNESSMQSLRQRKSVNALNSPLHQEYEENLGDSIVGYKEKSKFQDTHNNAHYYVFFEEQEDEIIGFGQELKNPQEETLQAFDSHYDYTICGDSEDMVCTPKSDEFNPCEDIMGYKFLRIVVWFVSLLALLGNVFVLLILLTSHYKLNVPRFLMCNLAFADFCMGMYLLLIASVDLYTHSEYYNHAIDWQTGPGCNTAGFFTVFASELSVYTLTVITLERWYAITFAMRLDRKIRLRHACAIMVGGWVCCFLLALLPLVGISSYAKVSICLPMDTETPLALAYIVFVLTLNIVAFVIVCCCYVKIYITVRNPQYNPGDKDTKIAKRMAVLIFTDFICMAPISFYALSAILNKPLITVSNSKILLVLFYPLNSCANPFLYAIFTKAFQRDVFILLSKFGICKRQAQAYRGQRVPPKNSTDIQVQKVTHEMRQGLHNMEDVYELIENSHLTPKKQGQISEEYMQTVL

As to `O=c1[nH]c(=O)n(Cl)c(=O)n1Cl`, the Potency result in assay [1], in assay [2], in assay [3], in assay [4], in [5] and in [6] was “inactive” throughout. Also, the Potency entry in assay [8], in [9], in assay [11], in [12], in assay [13] and in assay [14] was “inactive” throughout. Besides, the Potency result in [15], in [16] and in [17] was “inactive” in each case. In addition, in [7], the molecule was called inactive. Besides, the activity change, positive = activation in assay [10] (at 92.4 µM (top of the series)) was 2.32% (inactive) and 2.59% (inactive) and 1.02% (inactive).
With `Cc1cc(Cl)ccc1N`, the Potency result in assay [1], in [18], in assay [19], in assay [2], in assay [20] and in assay [5] was “inactive” each time. The Potency result in assay [6], in [8], in assay [11], in assay [12], in assay [14] and in assay [16] was “inactive” throughout. The Potency entry in assay [17] was “inactive”. Also, the call in assay [7] was inactive. In addition, the Potency entry in assay [13] is “inactive and 38.9 µM (active)”; in [15] it was “inactive and 38.9 µM (active)”.
Take `COP(=O)(OC)C(O)C(Cl)(Cl)Cl` (stereo not drawn): the Potency entry in assay [1], in [18], in assay [2], in assay [4], in assay [20] and in [5] was “inactive” each time. The Potency result in [6], in [8], in assay [9], in [11], in assay [12] and in assay [14] was “inactive” in each case. For the same molecule, the Potency entry in assay [15], in assay [16] and in assay [17] was “inactive” each time. Moreover, the Potency in [3] is 24.6 µM (active) and inactive. Also, the activity change, positive = activation in assay [10] (at 42.5 µM (top of the series)) is 0.23% (inactive); in assay [10] (at 92.4 µM (top of the series)), -17% (inactive) and -12.3% (inactive).
As to `Nc1ccc(Cl)cc1`, the Potency result in assay [1], in [18], in assay [19], in assay [2], in assay [20] and in [5] was “inactive” each time. Besides, the Potency result in assay [6], in assay [8], in [11], in [12], in assay [13] and in assay [14] was “inactive” throughout. In addition, the Potency entry in assay [15], in assay [16] and in assay [17] was “inactive” throughout. In [7], the molecule was called inactive.
Consider `CC(Cl)(Cl)C(=O)O`, for which the Potency entry in assay [1], in assay [2], in assay [20], in assay [5], in assay [6] and in [8] was “inactive” each time. The Potency result in [11], in [12], in [14], in [15], in assay [16] and in [17] was “inactive” in each case. Also, the outcome in assay [7] was inactive.
Consider `CCCCCCCCCCCCCC[P+](CCCCCC)(CCCCCC)CCCCCC`, for which the Potency in [1] is 12.2 µM (active) and 13.8 µM (active); in [2], 21.8 µM (active) and 21.9 µM (active); in assay [5] it was 11 µM (active) and 17.5 µM (active) and inactive; in [8] it was 16 µM (active) and 28.6 µM (active) and 4 µM (active); in assay [11] it was 9.82 µM (active) and 19.7 µM (active) and inactive; in assay [12], 3.91 µM (active) and 2.47 µM (active) and 1.95 µM (active). The Potency in assay [14] is 11 µM (active) and 22.1 µM (active) and inactive; in [15], 13.9 µM (active) and 19.7 µM (active); in assay [16] it was 7.8 µM (active) and 8.78 µM (active); in assay [17] it was 17.5 µM (active) and 19.7 µM (active) and inactive. The Potency entry in assay [20] and in assay [6] was “inactive” in each case. Also, in assay [7], the molecule was called inactive.
